Experimental data taken from PubChem BioAssay (NCI).
This is part of a sample that, as a whole, favours compounds with a hit. Of some 83,000 tested, about 20% had one in any assay.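 Step 1: grow cells in 96-well plates. Step 2: add test compound at a single concentration. Step 3: incubate 48 h. Step 4: record percent growth.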 Unmarked numbers belong to inactive results. Calls of active or inactive are those of the source. The calls were made as follows: active = growth percent below 10; inactive = the rest.

Tests used:
Assay in all cases: NCI-60 one-dose screen, 48 h (100 = growth as untreated, 0 = no growth, -100 = all killed)
Conditions in all cases: 10 µM unless noted
HCT-15 colon = test system: HCT-15 colon
HT29 colon = test system: HT29 colon
SNB-75 CNS = test system: SNB-75 CNS
SNB-19 CNS = test system: SNB-19 CNS
U251 CNS = test system: U251 CNS
PC-3 prostate = test system: PC-3 prostate
SK-MEL-5 melanoma = test system: SK-MEL-5 melanoma
UACC-62 melanoma = test system: UACC-62 melanoma
LOX IMVI melanoma = test system: LOX IMVI melanoma
SK-MEL-28 melanoma = test system: SK-MEL-28 melanoma

Structure (SMILES)	growth (HCT-15 colon)	growth (HT29 colon)	growth (SNB-75 CNS)	growth (SNB-19 CNS)	growth (U251 CNS)	growth (PC-3 prostate)	growth (SK-MEL-5 melanoma)	growth (UACC-62 melanoma)	growth (LOX IMVI melanoma)	growth (SK-MEL-28 melanoma)
C=CC(=O)NCCOc1cccc(Nc2cc(NCCCNC(=O)C3CCC3)c(Br)cn2)c1	1.43% (active)	-15.2% (active)	-69.2% (active)	5.36% (active)	0.984% (active)	5.12% (active)	-41.4% (active)	-34.7% (active)	-25.3% (active)	-11.9% (active)
CC(=O)c1c(Nc2ccc(F)c(F)c2F)[nH]c2c(F)cc(F)cc2c1=O	4.32% (active)	3.62% (active)	-14.8% (active)	22%	0.133% (active)	4.75% (active)	-75.8% (active)	-27.9% (active)	5.66% (active)	4.71% (active)
CC1=CCC[C@@H]2C1(C)CC[C@H](C)[C@@]2(C)CC1=CC(=O)C(SC(C)(C)C)=CC1=O (stereo not given in full)	86.4%	77%	77.4%	94.5%	85%	56.1%	78.4%	67.1%	74.6%	94.2%
Nc1c(C(=O)O)cc(Cl)cc1[N+](=O)[O-]	104%	97.7%	89.8%	112%	104%	80.8%	103%	96.4%	100%	109%
C[N+](C)(C/C=C/c1ccccc1)Cc1ccccc1	97.8%	91.9%	87.5%	104%	102%	97%	95.6%	99.3%	89%	102%
CN(C)c1ccc(/C=C/C(=O)c2ccc(Nc3nc(Nc4ccc(F)cc4)nc(Nc4ccc(Cl)cc4)n3)cc2)cc1	57%	60.7%	76.9%	92.7%	67.9%	57.2%	50.2%	75.2%	75.6%	74.3%
CC1=NN(c2ccc(Cl)cc2)CC1(C)N=O (stereo not given)	27.4%	28.3%	75.7%	97.9%	91.5%	91.9%	95.4%	88.2%	28.1%	90.4%
